# Counter-ions that a name gives are not always drawn. ± gives the standard deviation of the averaged measurements.
# Key:
# [1] = system: Saccharomyces cerevisiae BY4741 SeMeCo community; assay: mean cell size (pixel area) (pixels); higher = larger cells; settings: 10 µM; 24 h; SM minimal medium
# Method in brief: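 Plates of 384 wells were acoustically predosed with drug at a final 10 µM in SM medium, and 70 µl of a Saccharomyces cerevisiae BY4741 preculture diluted from OD600 = 1.0 to OD600 = 0.3 was added for 24 h. The yeast formed a four-plasmid fluorescent community in which each plasmid complements one auxotrophy and carries a fluorescent marker. Fixed cells were imaged by automated confocal microscopy and analysed in Harmony for mean cell pixel area per well. Values are means of 3 replicates. Same SeMeCo high-content imaging drug screen: Selleck FDA-approved drugs at 10 µM, 24 h in SM medium, 384-well plates, 3 replicates.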
# [2] = system: Saccharomyces cerevisiae BY4741 SeMeCo community; assay: z-score of prototroph abundance vs DMSO median; higher = larger share of this subpopulation than in DMSO controls; settings: 10 µM; 24 h; SM minimal medium; subpopulation (auxotrophy): Prototroph
# Method in brief: (§1)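 A Saccharomyces cerevisiae BY4741 community carried four plasmids, each restoring one auxotrophy and encoding a distinct fluorescent protein. It was pre-grown overnight to OD600 1.0, diluted to 0.3, and 70 µl was added to 384-well plates acoustically predosed with library drugs (10 µM final), then grown 24 h in minimal SM medium. Cells were paraformaldehyde-fixed and imaged by automated confocal microscopy, with single-auxotroph fluorescent strains setting thresholds and autofluorescence correction. Each subpopulation's abundance was scored as a z-score against the vehicle-well median.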
# [3] = system: Saccharomyces cerevisiae BY4741 SeMeCo community; assay: z-score of subpopulation abundance vs DMSO median, subpopulation auxotrophic for M; higher = larger share of this subpopulation than in DMSO controls; settings: 10 µM; 24 h; SM minimal medium; subpopulation (auxotrophy): M
# Method in brief: as §1
# [4] = system: Saccharomyces cerevisiae BY4741 SeMeCo community; assay: z-score of subpopulation abundance vs DMSO median, subpopulation auxotrophic for L; higher = larger share of this subpopulation than in DMSO controls; settings: 10 µM; 24 h; SM minimal medium; subpopulation (auxotrophy): L
# Method in brief: as §1
# [5] = system: Saccharomyces cerevisiae BY4741 SeMeCo community; assay: z-score of subpopulation abundance vs DMSO median, subpopulation auxotrophic for U; higher = larger share of this subpopulation than in DMSO controls; settings: 10 µM; 24 h; SM minimal medium; subpopulation (auxotrophy): U
# Method in brief: as §1
# [6] = system: Saccharomyces cerevisiae BY4741 SeMeCo community; assay: z-score of subpopulation abundance vs DMSO median, subpopulation auxotrophic for H; higher = larger share of this subpopulation than in DMSO controls; settings: 10 µM; 24 h; SM minimal medium; subpopulation (auxotrophy): H
# Method in brief: as §1
# [7] = system: Saccharomyces cerevisiae BY4741 SeMeCo community; assay: z-score of subpopulation abundance vs DMSO median, subpopulation auxotrophic for LU; higher = larger share of this subpopulation than in DMSO controls; settings: 10 µM; 24 h; SM minimal medium; subpopulation (auxotrophy): LU
# Method in brief: as §1
# [8] = system: Saccharomyces cerevisiae BY4741 SeMeCo community; assay: z-score of subpopulation abundance vs DMSO median, subpopulation auxotrophic for LM; higher = larger share of this subpopulation than in DMSO controls; settings: 10 µM; 24 h; SM minimal medium; subpopulation (auxotrophy): LM
# Method in brief: as §1
# [9] = system: Saccharomyces cerevisiae BY4741 SeMeCo community; assay: z-score of subpopulation abundance vs DMSO median, subpopulation auxotrophic for HM; higher = larger share of this subpopulation than in DMSO controls; settings: 10 µM; 24 h; SM minimal medium; subpopulation (auxotrophy): HM
# Method in brief: as §1
# [10] = system: Saccharomyces cerevisiae BY4741 SeMeCo community; assay: z-score of subpopulation abundance vs DMSO median, subpopulation auxotrophic for UM; higher = larger share of this subpopulation than in DMSO controls; settings: 10 µM; 24 h; SM minimal medium; subpopulation (auxotrophy): UM
# Method in brief: as §1
# [11] = system: Saccharomyces cerevisiae BY4741 SeMeCo community; assay: z-score of subpopulation abundance vs DMSO median, subpopulation auxotrophic for HL; higher = larger share of this subpopulation than in DMSO controls; settings: 10 µM; 24 h; SM minimal medium; subpopulation (auxotrophy): HL
# Method in brief: as §1
# [12] = system: Saccharomyces cerevisiae BY4741 SeMeCo community; assay: z-score of subpopulation abundance vs DMSO median, subpopulation auxotrophic for HLU; higher = larger share of this subpopulation than in DMSO controls; settings: 10 µM; 24 h; SM minimal medium; subpopulation (auxotrophy): HLU
# Method in brief: as §1
# [13] = system: Saccharomyces cerevisiae BY4741 SeMeCo community; assay: z-score of subpopulation abundance vs DMSO median, subpopulation auxotrophic for HLM; higher = larger share of this subpopulation than in DMSO controls; settings: 10 µM; 24 h; SM minimal medium; subpopulation (auxotrophy): HLM
# Method in brief: as §1
# [14] = system: Saccharomyces cerevisiae BY4741 SeMeCo community; assay: z-score of subpopulation abundance vs DMSO median, subpopulation auxotrophic for HUM; higher = larger share of this subpopulation than in DMSO controls; settings: 10 µM; 24 h; SM minimal medium; subpopulation (auxotrophy): HUM
# Method in brief: as §1
# [15] = system: Saccharomyces cerevisiae BY4741 SeMeCo community; assay: z-score of subpopulation abundance vs DMSO median, subpopulation auxotrophic for LUM; higher = larger share of this subpopulation than in DMSO controls; settings: 10 µM; 24 h; SM minimal medium; subpopulation (auxotrophy): LUM
# Method in brief: as §1
# [16] = system: Saccharomyces cerevisiae BY4741 SeMeCo community; assay: z-score of subpopulation abundance vs DMSO median, subpopulation auxotrophic for HLUM; higher = larger share of this subpopulation than in DMSO controls; settings: 10 µM; 24 h; SM minimal medium; subpopulation (auxotrophy): HLUM
# Method in brief: as §1
# [17] = system: Saccharomyces cerevisiae BY4741 SeMeCo community; assay: z-score of subpopulation abundance vs DMSO median, subpopulation auxotrophic for HU; higher = larger share of this subpopulation than in DMSO controls; settings: 10 µM; 24 h; SM minimal medium; subpopulation (auxotrophy): HU
# Method in brief: as §1
Structure (SMILES),mean cell size [1],z-score of prototroph abundance [2],z-score of subpopulation abundance [3],z-score of subpopulation abundance [4],z-score of subpopulation abundance [5],z-score of subpopulation abundance [6],z-score of subpopulation abundance [7],z-score of subpopulation abundance [8],z-score of subpopulation abundance [9],z-score of subpopulation abundance [10],z-score of subpopulation abundance [11],z-score of subpopulation abundance [12],z-score of subpopulation abundance [13],z-score of subpopulation abundance [14],z-score of subpopulation abundance [15],z-score of subpopulation abundance [16],z-score of subpopulation abundance [17]
CC[N+](C)(C)c1cccc(O)c1 [Edrophonium chloride],12.28 ± 0.12,-0.67,0.34,-0.53,1.2,-1.41,1.17,-0.05,-0.15,0.7,-0.46,-0.56,-0.47,0.76,0.48,0.62,
Oc1c(Br)cc(Br)c2cccnc12 [Broxyquinoline],14.7 ± 0.16,-16.8,3.22,0.17,,11.6,6.62,5.88,27.7,6.77,10.5,27.1,49.4,15.8,12.8,44.9,16.9
CO[C@@]1(NC(=O)CSC[C@@H](N)C(=O)O)C(=O)N2C(C(=O)O)=C(CSc3nnnn3C)CS[C@@H]21 [Cefminox Sodium],12.6 ± 0.55,-0.58,-0.58,1.5,0.77,1.45,0.8,-0.15,-0.24,0,1.62,0.47,3.56,-0.35,-0.31,-0.45,
Clc1ccc(C(Cn2ccnc2)OCc2csc3c(Cl)cccc23)c(Cl)c1 (stereo not drawn) [Sertaconazole nitrate],12.5 ± 0.29,-8.82,-9.36,1.38,0.4,36.6,1.93,-3.39,0.2,-2.33,16.1,11.1,28.5,3.4,2.6,28.5,
CC[C@@H]1C(=O)OC[C@@H]1Cc1cncn1C [Pilocarpine HCl],12.7 ± 0.26,0.73,0.65,0.16,-0.55,0.8,-0.22,0.75,0.01,,-0.15,-0.93,-0.18,-1.4,,-0.1,-0.93
CC/C(=C(\c1ccccc1)c1ccc(OCCN(C)C)cc1)c1ccccc1 [Tamoxifen Citrate],11.7 ± 0.14,-0.56,-1.11,-0.42,0.72,,0.35,-0.23,0.16,,0.64,0.36,-0.48,1.07,,-0.65,0.74
CCN1CCC[C@H]1CNC(=O)c1cc(S(N)(=O)=O)ccc1OC [Levosulpiride],12.5 ± 0.17,0.49,-0.33,-0.4,,-0.73,0.1,-0.65,-0.96,0.08,,-1.02,-0.19,0.24,0.3,-0.54,-0.27

# Source: the supplement of paper PMC8975748
